The full ranking holds about 33,000 sequences; the median of “E-score (-0.5 to 0.5)” is about -0.041, and the highest 2% start at about 0.37. This is one part of a sample in which the highest values are shown more often than they occur.
target: T1, Ecm22 (UniProt Q05958); experiment: PBM E-score (8-mer binding enrichment) (E-score (-0.5 to 0.5)); higher = stronger / more preferred TF binding; details: protein concentration: 200 nM; construct: GST-full length
T1 sequence: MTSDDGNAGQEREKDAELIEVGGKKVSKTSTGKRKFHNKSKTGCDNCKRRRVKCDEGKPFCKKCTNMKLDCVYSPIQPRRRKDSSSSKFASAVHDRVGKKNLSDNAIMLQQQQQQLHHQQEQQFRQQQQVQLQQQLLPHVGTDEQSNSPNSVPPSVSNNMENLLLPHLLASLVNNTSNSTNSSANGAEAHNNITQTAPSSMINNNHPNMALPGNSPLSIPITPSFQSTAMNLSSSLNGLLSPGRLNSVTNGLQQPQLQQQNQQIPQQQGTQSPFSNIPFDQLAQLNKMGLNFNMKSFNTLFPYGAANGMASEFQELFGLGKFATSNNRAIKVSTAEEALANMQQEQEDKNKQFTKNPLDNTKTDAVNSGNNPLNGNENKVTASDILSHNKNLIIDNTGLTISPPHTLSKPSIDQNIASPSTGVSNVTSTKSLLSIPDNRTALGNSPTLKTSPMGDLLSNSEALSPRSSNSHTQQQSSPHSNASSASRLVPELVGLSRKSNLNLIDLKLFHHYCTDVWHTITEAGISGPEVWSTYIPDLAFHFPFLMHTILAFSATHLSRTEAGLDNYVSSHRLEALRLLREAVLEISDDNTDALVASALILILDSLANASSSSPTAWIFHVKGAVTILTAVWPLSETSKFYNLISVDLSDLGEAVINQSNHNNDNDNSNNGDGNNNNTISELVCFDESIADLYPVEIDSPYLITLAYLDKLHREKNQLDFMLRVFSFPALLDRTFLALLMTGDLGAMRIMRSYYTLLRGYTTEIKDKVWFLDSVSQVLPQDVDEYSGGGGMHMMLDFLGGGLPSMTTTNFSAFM
In short: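 Detection of bound protein used fluorescent anti-GST, with scans normalised by masliner. The proteins were GST-tagged yeast transcription factors applied at about 100-200 nM to universal all-10-mer Agilent arrays made double-stranded by primer extension. Each ungapped eight-base word, pooled with its reverse complement, was scored with an E-score from the Universal PBM Analysis Suite.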

Row | Sequence | PBM E-score
1 | CGAAATCG | 0.111
2 | CTCCACAG | -0.248
3 | GAGAACAA | 0.124
4 | ACGACAAT | 0.368
5 | AACGAATC | 0.387
6 | CGTCGTCC | -0.054
7 | CCGAAACG | 0.288
8 | AGGACCCT | -0.235
9 | CTGTGCCA | -0.185
10 | AGTTTAAA | 0.0639
11 | GTTGCTCA | 0.108
12 | ACAGAGCG | 0.00751
13 | CTAGACAG | -0.189
14 | AACGAGCC | 0.442
15 | GATTAGCC | 0.0338
16 | AAGCTTCA | -0.0703
17 | GAAGAAGA | -0.0416
18 | AGGTACGG | 0.424
19 | CGTTCATA | 0.386
20 | CCGAGCCC | 0.0573
21 | CGTTGAGC | 0.0667
22 | GCATCCGC | -0.18
23 | ACCGAGCG | 0.292
24 | ACAACCGA | 0.26
25 | CGGTACCG | 0.234

Row | Sequence | PBM E-score
26 | CTGGCGAC | -0.209
27 | AGCACCAT | -0.122
28 | CCATTGGA | -0.162
29 | CGCGCAAA | 0.188
30 | TACGATGA | 0.438
31 | CGGATACA | 0.162
32 | GGACGAAC | 0.111
33 | GATACGAA | 0.445
34 | GAGCGGGC | -0.0404
35 | CGTTTACA | 0.405
36 | GATACTTA | -0.131
37 | CGTCGTAA | 0.446
38 | AATCGTCC | 0.0602
39 | GCTTACTA | -0.087
40 | CTGCAGGA | -0.245
41 | GTGTCGGA | 0.0575
42 | AGAACGGA | 0.0615
43 | CCACAGTC | -0.189
44 | CCCGCAAA | 0.148
45 | TAATACTA | 0.114
46 | TAGGACCA | -0.185
47 | AGTATACC | 0.0306
48 | GGTATATA | 0.168
49 | AAACCCGA | 0.279
50 | GTGTCGCA | 0.162

Row | Sequence | PBM E-score
51 | GAGTCGTA | 0.43
52 | CCGCGCGG | 0.263
53 | ATGTCGTC | 0.0394
54 | CGTATCAA | 0.386
55 | ACGCAACG | 0.308
56 | ATTTACGA | 0.453
57 | CCGTTCGA | 0.152
58 | AAATCGTC | 0.127
59 | TCACGTAA | 0.00322
60 | CGTAAACC | 0.366
61 | CGGGACGC | -0.0663
62 | CGTTCCGC | 0.458
63 | GACTTAGC | -0.147
64 | ATGTTACA | -0.0708
65 | ATTTTACG | 0.392
66 | AGATACTG | -0.0213
67 | GTGAACTA | 0.0738
68 | TCCGCCAA | -0.121
69 | GACTCGTA | 0.455
70 | ACCCTCGA | -0.16
71 | AACTCTTC | 0.0679
72 | CGGCACTA | -0.0606
73 | AGGTCCCC | -0.33
74 | CCCCTAGG | -0.307
75 | GCCGTAGA | 0.213

Row | Sequence | PBM E-score
76 | CATGTACA | -0.0676
77 | ACGTTCCG | 0.259
78 | TATCGCCA | -0.0963
79 | AGCGTATC | 0.0945
80 | CTTACGGA | 0.0416
81 | ATACGGAA | 0.374
82 | CGGATACG | 0.386
83 | AGGATTAC | -0.0965
84 | CCAGGTCC | -0.192
85 | CGTAAAAC | 0.367
86 | AGGAGTTG | 0.0179
87 | CGTAATAA | 0.247
88 | AACGACAT | 0.434
89 | GGTTGGAC | -0.241
90 | TCGATCAA | 0.0228
91 | AATAAACA | 0.0258
92 | CTTCGTAC | 0.477
93 | CCATCGAA | -0.136
94 | AGATCGTG | -0.0112
95 | ATGAGGTG | -0.127
96 | ATCGTTCC | 0.478
97 | GCGAAGCA | 0.0616
98 | ACTGGGGC | -0.276
99 | ACCGTAGA | 0.0719
100 | AAGAGCGT | 0.0857

Row | Sequence | PBM E-score
101 | GAACCGGC | -0.0167
102 | ATCATAGC | -0.0799
103 | AACGATGC | 0.348
104 | CGTATAAG | 0.466
105 | CAATCGTA | 0.389
106 | AAGAGACG | 0.0921
107 | CTCGTAGA | 0.376
108 | TGAGGTAA | -0.264
109 | CTTTGGAC | -0.0902
110 | AGCATACT | 0.0121
111 | GTCGTTAA | 0.427
112 | AGAGACGC | 0.0019
113 | AAAATACA | -0.0245
114 | AGGCTTTA | -0.133
115 | CGCGTAGA | 0.107
116 | AGTGTCCG | 0.0467
117 | CCGTACCG | 0.455
118 | ATAGTACC | 0.00552
119 | CCTATACC | -0.0658
120 | TCGAACCA | -0.029
121 | GACAGAGA | 0.0187
122 | CGTACGTC | 0.356
123 | CATGGCGC | -0.137
124 | CCTCGTCC | -0.238
125 | AGGGGAAA | -0.223

Row | Sequence | PBM E-score
126 | ACATTCGA | 0.0496
127 | TCGGATAA | 0.372
128 | ATTGCAGG | -0.00797
129 | CATATATC | 0.0903
130 | AACTGTTC | -0.177
131 | CCGCTTTC | -0.0554
132 | ATACGGTG | 0.388
133 | AGTACCAG | -0.14
134 | CCCTTCTC | -0.218
135 | GCCGTTCC | 0.444
136 | GATTTCCA | -0.146
137 | CCGTCGGA | 0.0756
138 | ACGAGGTA | 0.413
139 | AATTTTGA | 0.0335
140 | ACGTATCG | 0.192
141 | CGAACGAC | 0.389
142 | CCTCGTAC | 0.491
143 | GGCACAAA | -0.134
144 | AACGAACC | 0.408
145 | GAGAGACC | -0.21
146 | AGTCAATG | -0.0767
147 | CGACCGCC | 0.137
148 | GGTACTGA | -0.0769
149 | ACGGATAA | 0.159
150 | GTCGCTGA | -0.073

Row | Sequence | PBM E-score
151 | GCCTTTAA | -0.198
152 | ACGAACGG | 0.392
153 | GACTCGAC | 0.0219
154 | TGGTACCA | -0.0735
155 | AGTAAACC | -0.0723
156 | CCTCGCTA | 0.215
157 | GCGACGTA | 0.265
158 | ACAGACCA | -0.0504
159 | CGTTACGA | 0.403
160 | GCCCTATA | -0.00087
161 | CAGTACGA | 0.423
162 | ACATACGC | 0.221
163 | ACCGTAAC | 0.231
164 | CAAGTGCG | -0.0245
165 | GAGGTTGA | -0.0744
166 | AAGAACGA | 0.453
167 | AACTGCAA | -0.138
168 | CCGAGCCA | 0.138
169 | ACGGCACT | 0.0515
170 | ACTCCATA | -0.195
171 | AGAACGTG | -0.0515
172 | TGGGTGAA | 0.0282

— the supplement of paper PMC3334620
